According to PubChem BioAssay (NCATS):
Results filed as inconclusive are left out. Active and inactive are the calls of the source. Calls follow the shape of the dose curve; as a rule, active = well fitted curve in the direction sought with a large enough effect; inconclusive = small, poorly fitted or top-dose-only effect, or another doubt; inactive = no such curve, though single readings can be large; an effect the other way counts as inactive or inconclusive.

Tests used:
[1] = molecular target: Glutathione peroxidase 1 (Homo sapiens) (UniProt P07203); experiment: Primary qHTS Assay for Inhibitors of Recombinant Selenoprotein Glutathione Peroxidase 1 (GPX1) (AID 1845191); also: nearly all actives have a fitted effect of over 65% in size; as to activity, negative = inhibition: % is scaled to controls: 0 for no effect and ±100 for the full control effect
Sequence of Glutathione peroxidase 1 (Homo sapiens) (P07203 whole entry, looked up): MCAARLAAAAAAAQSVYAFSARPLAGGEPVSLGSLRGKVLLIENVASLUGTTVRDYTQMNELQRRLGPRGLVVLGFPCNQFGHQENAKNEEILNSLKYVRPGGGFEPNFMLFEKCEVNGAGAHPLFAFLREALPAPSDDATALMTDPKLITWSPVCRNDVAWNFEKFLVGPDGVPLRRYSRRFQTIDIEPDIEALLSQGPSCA
Method in brief: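 Recombinant GPX1 (10 nM final) was preincubated with compound for 30 min at room temperature, then reacted with 1 mM GSH, 0.5 mM CHP, 0.5 mM NADPH and 100 nM glutathione reductase; NADPH fluorescence (340/450 nm) was read at 0 and 15 min.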

[2] = molecular target: Phospholipid hydroperoxide glutathione peroxidase GPX4 (Homo sapiens) (UniProt P36969); experiment: Primary qHTS Assay for Inhibitors of Recombinant Selenoprotein Glutathione Peroxidase 4 (GPX4) (AID 1845192); also: nearly all actives have a fitted effect of over 65% in size; as to activity change, negative = inhibition: series mostly up to about 50 µM; % is scaled to controls: 0 for no effect and ±100 for the full control effect
Sequence of Phospholipid hydroperoxide glutathione peroxidase GPX4 (Homo sapiens) (P36969 whole entry, looked up): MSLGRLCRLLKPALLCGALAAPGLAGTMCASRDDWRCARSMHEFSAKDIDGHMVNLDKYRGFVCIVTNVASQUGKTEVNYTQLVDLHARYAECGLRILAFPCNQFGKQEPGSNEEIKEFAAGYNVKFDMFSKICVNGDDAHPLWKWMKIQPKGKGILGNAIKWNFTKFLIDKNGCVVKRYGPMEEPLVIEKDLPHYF
Method in brief: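 GR-coupled readout: 100 nM GR, 1 mM GSH, 0.5 mM NADPH; NADPH fluorescence (ex 340/em 450 nm) read at t=0 and after 15 min RT. GPX4 200 nM, preincubated 30 min with compound; substrate 0.5 mM CHP.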

[3] = molecular target: Luciferin 4-monooxygenase (Photinus pyralis) (UniProt P08659); experiment: Primary firefly luciferase (FLuc) qHTS assay for identification of artifact compounds. (AID 1845220); also: nearly all actives have a fitted effect of over 60% in size; also: potency is read from the fitted curve at half-maximal effect;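 as to activity change, negative = inhibition: series mostly up to about 54 µM; plate controls were DMSO vehicle for no effect and no enzyme for full effect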
Method in brief: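 In this counter-screen for luciferase artifacts, test compounds met substrate (10 uM each luciferin and ATP) before 10 nM enzyme started the reaction. Light output was measured 5 min later.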

[4] = Primary fluorescence-based thiol-reactive (MSTI) qHTS assay for identification of artifact compounds. (AID 1845221);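 also: series mostly up to about 54 µM; thiol-reactive compounds lower the probe fluorescence signal; nearly all actives have a fitted effect of over 65% in size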
Method in brief: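 MSTI probe at 4 uM final in 2% DMSO/PBS pH 7.4; compounds, 1 h at room temperature in dark. Fluorescence Ex/Em 525/598 nm, normalised to Acetyl-MSTI and MSTI, fitted to 4-parameter Hill.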

[5] = Primary redox qHTS assay for identification of artifact compounds. (AID 1845223);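 also: 0% = DMSO and 100% = reference compound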
Method in brief: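 Amplex Red (25 uM) and HRP (250 mU/mL) in HBSS, with compounds for 15 min, then 250 uM DTT for 30 min, room temperature, dark. Fluorescence 525/598 nm read; normalized to DMSO and 10 uM DA3003; Hill fit.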

[6] = tested on: Nanoluciferase (engineered Oplophorus gracilirostris luciferase); experiment: Primary Nanoluciferase (NLuc) qHTS assay for identification of artifact compounds. (AID 1845222);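 also: NLuc secreted into diluted conditioned medium of S16 cells; series mostly up to about 54 µM; 0% = DMSO and -100% = no enzyme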
Method in brief: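 Using secreted nanoluciferase in S16 culture medium (0.22 um filtered, 1:55 dilution), compounds were preincubated 15 min at RT. Signal was generated with Nano-Glo reagent (1:100) over 5 min.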

CC1(C)CC[C@]2(C(=O)O)CC[C@]3(C)C(=CCC4[C@@]5(C)C[C@@H](O)[C@H](O)C(C)(C)C5CC[C@]43C)[C@@H]2[C@@H]1O (stereo not given in full)
inactive: Potency [1] | Potency [2] | Potency [3] | Potency [4] | Potency [5]

CC1(C)CC2C(C1)C1(C)CCC13OC3(CO)C2O (stereo not given)
inactive: Potency [1] | Potency [2] | Potency [3] | Potency [6]

C=CCc1ccc(O[C@@H]2O[C@H](CO[C@@H]3O[C@@H](C)[C@H](O)[C@@H](O)[C@H]3O)[C@@H](O)[C@H](O)[C@H]2O)cc1
inactive: Potency [1] | Potency [2] | Potency [3] | Potency [6] | Potency [5]

C[C@@H]1O[C@@H](O[C@H]2[C@H](O[C@H]3CC[C@@]4(C)C(CC[C@]5(C)C4CC=C4[C@@H]6CC(C)(C)CC[C@]6(C(=O)O)CC[C@]45C)[C@]3(C)CO)OC[C@H](O)[C@@H]2O)[C@H](O)[C@H](O[C@@H]2OC[C@@H](O)[C@H](O)[C@H]2O)[C@H]1O (stereo not given in full)
inactive: Potency [1] | Potency [2] | outcome [3] inactive [at 11.6 µM] | activity, negative = inhibition [6] 0.957% [at 11.6 µM] | redox activity (% of DA3003) [5] 0.416% [at 11.5 µM]

CC12CC34C=CC(=O)C(C)(CCC(=O)O)C3C(CC1C4)O2 (stereo not given)
inactive: Potency [1] | Potency [2] | Potency [3] | Potency [6] | Potency [5]

CC(C)=CCC/C(C)=C/CC/C(C)=C/CC[C@]1(C)CCc2cc(O)cc(C)c2O1
inactive: Potency [1] | Potency [2] | Potency [3] | Potency [6] | Potency [5]

CC1(C)CC[C@]2(C(=O)O)CC[C@]3(C)C(=CCC4[C@@]5(C)C[C@H](O)[C@H](O[C@@H]6OC[C@H](O)[C@H](O)[C@H]6O)[C@@](C)(CO)C5CC[C@]43C)[C@@H]2C1 (stereo not given in full)
inactive: Potency [1] | Potency [2] | Potency [3] | Potency [6] | Potency [5]

CC(C)CC(=O)n1cc(C(N)=O)c(=O)cc1C(O)c1ccccc1 (stereo not given)
inactive: Potency [1] | Potency [2] | Potency [3] | Potency [6]

C=C1CCC2C(C)(C)C(O)CCC2(C)C1CCC(C)CCOC(=O)CCC(=O)O (stereo not given)
inactive: Potency [1] | Potency [2] | Potency [3] | Potency [6]

C/C(=C/CO)CC[C@@H]1[C@@]2(C)CCC[C@](C)(C(=O)O)C2CC[C@@]1(C)O (stereo not given in full)
inactive: Potency [1] | Potency [2] | Potency [3] | Potency [6] | Potency [5]

CC1=CC(=O)C2C(C)(C)CC(O)CC2(C)C1CO (stereo not given)
inactive: Potency [1] | Potency [2] | Potency [3] | Potency [6]

CC(=O)NC(C(=O)OC1CCC(C)(C)C2CC=C3C(=O)OCC3(O)C12C)C(C)C (stereo not given)
inactive: Potency [1] | Potency [2] | Potency [3] | Potency [6] | Potency [5]

OC[C@H]1O[C@@H](Oc2cc(O)cc(/C=C/c3ccc(O)cc3)c2)[C@H](O)[C@@H](O)[C@@H]1O
inactive: Potency [1] | Potency [2] | Potency [3] | Potency [6]

O=C(/C=C/c1ccc(O)cc1)O[C@H]1[C@@H]2C=CO[C@@H](O[C@@H]3O[C@H](CO)[C@@H](O)[C@H](O)[C@H]3O)[C@@H]2[C@@]2(CO)O[C@@H]12
inactive: Potency [1] | Potency [2] | Potency [3] | Potency [6] | Potency [5]

C/C=C(\C)C(=O)O[C@H]1[C@@H](O[C@]2(COC(=O)CC(C)C)O[C@H](COC(=O)C(C)C)[C@@H](OC(C)=O)[C@@H]2O)O[C@H](COC(C)=O)[C@@H](O)[C@@H]1O
active: Potency [3] 4.46 µM
inactive: Potency [1] | Potency [2] | Potency [6]

CC1(C)CC[C@]2(C(=O)O)CC[C@]3(C)C(=CCC4[C@@]5(C)CCC(O[C@@H]6OC[C@H](O)[C@H](O)[C@H]6O[C@@H]6O[C@H](CO)[C@@H](O)[C@H](O)[C@H]6O)[C@@](C)(CO)C5CC[C@]43C)[C@@H]2C1 (stereo not given in full)
inactive: Potency [1] | Potency [2] | Potency [3] | Potency [6] | Potency [5]

CC1=C2C=C(CO)C(CO)CCC2(C)CCC1=O (stereo not given)
inactive: Potency [1] | Potency [2] | Potency [3] | Potency [6]

COc1c(OC2OC(CO)C(O)C(O)C2O)ccc(O)c1C(=O)OCc1ccccc1O[C@@H]1O[C@H](CO)[C@@H](O)[C@H](O)[C@H]1O (stereo not given in full)
inactive: Potency [1] | Potency [2] | Potency [3] | Potency [6] | Potency [5]

COC(=O)C1=CO[C@@H](O[C@@H]2O[C@H](COC(=O)/C=C/c3cc(OC)c(O)c(OC)c3)[C@@H](O)[C@H](O)[C@H]2O)[C@@H]2C(CO)=CC[C@H]12
inactive: Potency [1] | Potency [2] | Potency [3] | Potency [6]

C=C[C@H]1[C@H](O[C@@H]2O[C@H](CO)[C@@H](O)[C@H](O)[C@H]2O)OC=C(C(=O)OC)[C@H]1C[C@@H]1N[C@H](C(=O)O)Cc2c1[nH]c1ccccc21
inactive: Potency [1] | Potency [2] | Potency [3] | Potency [6]

C[C@H]1[C@H](C)CC[C@]2(C(=O)O[C@@H]3O[C@H](CO)[C@@H](O)[C@H](O)[C@H]3O)CC[C@]3(C(=O)O)C(=CCC4[C@@]5(C)CC[C@H](O[C@@H]6O[C@H](CO)[C@@H](O)[C@H](O)[C@H]6O)C(C)(C)C5CC[C@]43C)[C@H]12 (stereo not given in full)
inactive: Potency [1] | Potency [2] | outcome [3] inactive [at 11.6 µM] | activity, negative = inhibition [6] -1.27% [at 11.6 µM] | redox activity (% of DA3003) [5] 2.24% [at 11.5 µM]

CC(CO[C@@H]1O[C@H](COC(=O)/C=C/c2ccc(O)c(O)c2)[C@@H](O)[C@H](O)[C@H]1O)C1(O)COC(=O)C1 (stereo not given in full)
inactive: Potency [1] | Potency [2] | Potency [3] | Potency [6]

CN(NC(=O)CC(=O)NN(C)C(=S)c1ccccc1)C(=S)c1ccccc1
inactive: Potency [1] | Potency [2] | Potency [3] | Potency [6] | Potency [5]

CC1(C)CC2C3=CCC4C5(C)CCC(OC6OC(CO)C(O)C(OC7OC(CO)C(O)C(OC8OC(CO)C(O)C(OC9OC(COC%10OC(CO)C(O)C(O)C%10O)C(O)C(O)C9O)C8O)C7O)C6O)C(C)(C)C5CCC4(C)C3(C)CCC2(C(=O)O)CC1O (stereo not given)
inactive: activity, negative = inhibition [1] -11.7% [at 9.52 µM] | outcome [2] inactive [at 9.73 µM] | activity change, negative = inhibition [3] -5.47% [at 11.6 µM] | activity, negative = inhibition [6] 0.268% [at 11.6 µM] | redox activity (% of DA3003) [5] 10.1% [at 11.5 µM]
